Only some compounds are listed: those with a hit (about 3% of all), similar ones and a draw of the others.
RE007 growth inh: qHTS Assay for Inhibitors of the HIV-1 protein Vpr. S. pombe RE007 Vpr strain, BacTiter-Glo ATP luminescence, 24 h. actives 0.21% (n = 360,000). Potency, µM (doses to about 92.2 µM), usual class: inhibitors. AID 651644, 2012; active = well fitted falling curve with a large enough effect; inconclusive = small, poorly fitted or top-dose-only effect; inactive = no such curve, though single readings can be large or run the other way; also: nearly all actives have a fitted effect of over 50% in size
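Fission yeast RE007 carrying one integrated HIV-1 vpr copy, seeded at OD 0.01 in PMG+AL medium with 23 nL pinned compound. Grown 24 h at 30 degrees; viability read by BacTiter-Glo luminescence after 5 min.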
Sm TGR block: qHTS Assay for the Inhibitors of Schistosoma Mansoni Peroxiredoxins; Schistosoma mansoni thioredoxin glutathione reductase (TGR), Q962Y6; Potency, µM (titrated, usually from 114 µM), actives largely listed as inhibitors; AID 485364, 2010; purified TGR, DTNB reduction, TNB absorbance 405 nm; actives 3% (n = 360,000); also: nearly all actives have a fitted effect of over 60% in size
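First, TGR (20 nM dispensed) and NADPH were mixed with compound. Second, a 15 min room-temperature incubation followed. Third, further NADPH and then DTNB were added to start the reaction. Finally, TNB absorbance was monitored kinetically.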
Tb PYK inh: qHTS of Trypanosoma Brucei Inhibitors | pyruvate kinase (Trypanosoma brucei), Q57TT1 | TbPYK enzyme, Kinase-Glo Plus ATP luminescence, 45 min | Potency, µM (series often up to 76.8 µM), hits mostly inhibitors | actives 0.12% (n = 410,000) | AID 624173, 2012; also: nearly all actives have a fitted effect of over 50% in size
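TbPYK + substrate in 50 mM TEA pH 7.2, 100 mM KCl, 10 mM MgCl2, 0.05% BSA, 0.01% Tween-20; cpd pinned; ADP 130 uM final; 45 min RT; Kinase-Glo Plus 10 min; luminescence endpoint.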
LmPK inhibitor: qHTS Assay for Inhibitors of Leishmania Mexicana Pyruvate Kinase (LmPK). Q27686. purified LmPK, Kinase-Glo ATP luminescence, 1 h. Potency, µM (top dose mostly 57.5 µM), usual class: inhibitors. actives 0.37% (n = 290,000)
Target sequence (Q27686 whole entry, looked up): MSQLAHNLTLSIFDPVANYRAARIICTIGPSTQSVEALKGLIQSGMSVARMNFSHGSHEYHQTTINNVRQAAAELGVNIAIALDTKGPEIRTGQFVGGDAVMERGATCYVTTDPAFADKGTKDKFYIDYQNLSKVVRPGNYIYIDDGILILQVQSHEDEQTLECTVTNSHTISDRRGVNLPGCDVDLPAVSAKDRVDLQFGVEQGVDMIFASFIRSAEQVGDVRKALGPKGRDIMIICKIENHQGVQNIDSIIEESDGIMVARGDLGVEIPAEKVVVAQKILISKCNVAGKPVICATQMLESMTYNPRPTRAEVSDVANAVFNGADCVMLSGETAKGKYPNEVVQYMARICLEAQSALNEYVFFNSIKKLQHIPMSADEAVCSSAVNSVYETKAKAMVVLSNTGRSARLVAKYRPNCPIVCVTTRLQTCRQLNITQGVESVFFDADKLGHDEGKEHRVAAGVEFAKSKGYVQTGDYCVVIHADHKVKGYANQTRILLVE
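Pyruvate kinase activity monitored as ATP production (luciferase luminescence). Conditions: 0.1 nM enzyme, 0.5 mM PEP, 0.1 mM ADP, 1 h, RT; normalized against uninhibited and no-enzyme wells.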
Large screens that a line does not name were inactive. Unless noted, calls follow the shape of the dose curve; as a rule, active = well fitted curve in the direction sought with a large enough effect; inconclusive = small, poorly fitted or top-dose-only effect, or another doubt; inactive = no such curve, though single readings can be large; an effect the other way counts as inactive or inconclusive.

Cc1ccnc(Sc2ccc([N+](=O)[O-])cc2[N+](=O)[O-])n1	RE007 growth inh inconclusive, Sm TGR block inconclusive
Cc1ccc(C)c(NC(=O)C(=O)NCC(c2cccnc2)N2CCN(c3ccc(F)cc3)CC2)c1 (stereo not given)	none (no result: RE007 growth inh, LmPK inhibitor)
COc1cccc2cc(C(=O)C3=C(O)C(=O)N(CCN4CCOCC4)C3c3ccc(C)o3)oc12 (stereo not given)	Sm TGR block 28µM
Nc1nc(Sc2ccc([N+](=O)[O-])cc2[N+](=O)[O-])n[nH]1	Sm TGR block 32µM
O=C(Nc1ccccc1F)c1ccc(O)c2ncccc12	none (no result: RE007 growth inh, Tb PYK inh, LmPK inhibitor)
Cc1nc([N+](=O)[O-])c(Br)n1Cc1ccccc1	Sm TGR block 2.5µM
CCN1/C(=C\C(=S)Nc2ccccc2)Sc2ccccc21	none
CCOC(=O)C1CCN(Cc2cc(C(C)(C)C)c(O)c(C(C)(C)C)c2)CC1	Sm TGR block 11µM
Nc1nc2n(n1)C1(CCCCC1)C1=C(CCCC1)N2	Sm TGR block inconclusive (no result: RE007 growth inh, Tb PYK inh)
COc1ccc(NC(=O)c2ccc(-n3c(C)ccc3C)cc2)c(OC)c1	Sm TGR block 28µM
O=C1CC(Nc2ccc(N3CCOCC3)cc2)C(=O)N1c1ccccc1F (stereo not given)	Sm TGR block 40µM
CC1(C)CC(=O)C(C(C2=C(O)CC(C)(C)CC2=O)c2ccco2)C(=O)C1 (stereo not given)	Sm TGR block inconclusive, Tb PYK inh inconclusive
COc1cc(C2C3=C(CC(c4ccco4)CC3=O)Nc3ccccc3N2C(C)=O)cc(OC)c1OC (stereo not given)	Sm TGR block 79µM
CNCc1ccccc1Sc1cccc(O)c1	none
COc1ccc(NC2CC(=O)N(C(C)C)C2=O)cc1 (stereo not given)	Sm TGR block 7.9µM
O=C(O)C1Nc2c(C(F)(F)F)ccc(Cl)c2C2C=CCC12 (stereo not given)	Sm TGR block inconclusive, Tb PYK inh inconclusive (no result: RE007 growth inh)
CC(C)(C)c1cc(CN2CCN(CCO)CC2)cc(C(C)(C)C)c1O	Sm TGR block 2.5µM
O=C(Nc1ncc([N+](=O)[O-])s1)c1cccc([N+](=O)[O-])c1	LmPK inhibitor 13µM
COc1ccc(-c2cccc(NS(=O)(=O)c3cc(C)c(Cl)cc3C)c2)nn1	none (no result: RE007 growth inh, LmPK inhibitor)
O=C(C1=C(O)C(=O)N(CCN2CCOCC2)C1c1ccc(Cl)cc1)c1cc2ccccc2o1 (stereo not given)	Sm TGR block 28µM
CCN1/C(=C/C(C)=C/c2sc3ccccc3[n+]2CC)Sc2ccccc21	RE007 growth inh 7.1µM, Tb PYK inh inconclusive
CCCCOc1ccc(C(=O)NC(=S)Nc2ccc(CN3CCOCC3)cc2)cc1	none
O=C1CC(N2CCC(n3c(=O)[nH]c4ccccc43)CC2)C(=O)N1Cc1ccccc1 (stereo not given)	none
COc1ccccc1OCC(=O)N(Cc1ccc(Cl)cc1)CC1CCCO1 (stereo not given)	none (no result: RE007 growth inh, LmPK inhibitor)
Cc1ccc(NC(=O)Nc2nnc(N(C)Cc3ccccc3)s2)cc1	none (no result: RE007 growth inh, LmPK inhibitor)
CC(=O)Nc1cncc(-c2cccc(C(=O)N3CCOCC3)c2)n1	none (no result: Sm TGR block, LmPK inhibitor)
O=c1[nH]c(Sc2ccc([N+](=O)[O-])cc2[N+](=O)[O-])nc2ccccc12	none (no result: Sm TGR block, LmPK inhibitor)
COc1cc2c(cc1OC)[C@@H](Cc1ccc(OCCC#N)cc1)N(C)CC2	Sm TGR block 50µM
CN(C)CCn1nnnc1SCC1=C(C(=O)O)N2C(=O)[C@@H](NC(=O)Cc3csc(N)n3)[C@H]2SC1	Sm TGR block 32µM (no result: LmPK inhibitor)
O=C1CC(N2CCOCC2)C(=O)N1c1cc(Cl)cc(Cl)c1 (stereo not given)	RE007 growth inh 11µM, Sm TGR block 35µM
COc1cc(C(=O)N(CCCN(C)C)c2nc3c(OC)cccc3s2)cc(OC)c1OC	none (no result: RE007 growth inh, LmPK inhibitor)
CCCCc1cc(-c2n[nH]c(=S)o2)c2ccccc2n1	Sm TGR block 45µM
O=C1ON=C(c2cccc([N+](=O)[O-])c2)/C1=C/c1ccc(O)cc1	Sm TGR block 10µM, Tb PYK inh inconclusive
CN1CCN(c2ncc3nc(-c4ccccc4)c(=O)n(Cc4ccc(F)cc4)c3n2)CC1	none (no result: RE007 growth inh, Sm TGR block, LmPK inhibitor)
CCOc1cc(C2C(C#N)=C(N)SC(N)=C2C#N)ccc1OCCN1CCOCC1	Sm TGR block 22µM
COc1ccc(C2C(C(=O)Nc3cccnc3)=C(C)Nc3nc(-c4ccco4)nn32)cc1 (stereo not given)	Sm TGR block 50µM
CCN(CC)C(=O)Cn1cc(SCC(=O)NCc2ccco2)c2ccccc21	none
Cc1ccc(NC(=O)CN2C(=O)S/C(=C/c3ccc(-c4cc(C(=O)O)ccc4C)o3)C2=O)cc1C	none
CCN1CCN(Cc2cc(C(C)(C)C)c(O)c(C(C)(C)C)c2)CC1	Sm TGR block 2.8µM (no result: RE007 growth inh, Tb PYK inh)
O=C1CC(Nc2ccccc2)C(=O)N1c1ccc(N2CCOCC2)cc1 (stereo not given)	none
O=c1c(-c2ccco2)[n+]([O-])c2ccccc2n1OCc1ccccc1[N+](=O)[O-]	Sm TGR block 16µM
Cc1c(CBr)[n+](=O)c2c(n1[O-])C(Br)CCC2Br (stereo not given)	Sm TGR block 4µM, Tb PYK inh inconclusive
COc1ccc(NC(=S)Nc2cc(C)[nH]n2)cc1Cl	Sm TGR block inconclusive
Cc1cc2n(n1)SC(Nc1ccc(F)c(Cl)c1)N2 (stereo not given)	Sm TGR block 8.9µM
O=C(Cn1c(=O)oc2ccccc21)NCc1cccc(Cl)c1	none (no result: RE007 growth inh, LmPK inhibitor)
Cc1ccc2cccc(NC(=O)c3ccc(-c4cc(Cl)ccc4Cl)o3)c2n1	none (no result: RE007 growth inh, LmPK inhibitor)
O=C(CSc1ccc2nc(-c3ccccc3)cn2n1)Nc1ccccc1	none (no result: RE007 growth inh, LmPK inhibitor)
CC(C)Oc1ccc(CN2CCc3nc(Nc4ccc5c(c4)OCCO5)ncc3C2)cc1	none (no result: RE007 growth inh, LmPK inhibitor)
Cc1scc(-c2n[nH]c(=S)n2C(C)c2ccccc2)c1C (stereo not given)	Tb PYK inh 2.2µM, LmPK inhibitor 13µM (no result: RE007 growth inh)
COC(=O)Cn1c(C)nc([N+](=O)[O-])c1Br	Sm TGR block 6.3µM
COc1ccc(-c2nnc(SCC(=O)Nc3cccc(C(F)(F)F)c3)nc2-c2ccc(OC)cc2)cc1	none (no result: RE007 growth inh, LmPK inhibitor)
O=C(Nc1ncc(S(=O)(=O)c2ccc([N+](=O)[O-])cc2)s1)c1cccnc1	Sm TGR block 28µM
CCCNc1ccc(-c2nc(-c3ccccn3)no2)cc1[N+](=O)[O-]	none (no result: RE007 growth inh, LmPK inhibitor)
CCn1c(=N)n(CC(=O)c2cccc([N+](=O)[O-])c2)c2ccccc21	none
CCCCNC(=O)CCCn1c(=O)c2ccccc2n(Cc2cccc(Cl)c2)c1=O	none (no result: RE007 growth inh, LmPK inhibitor)
CCCc1nnc(NC(=O)c2cc(=O)c3ccccc3o2)s1	none (no result: RE007 growth inh, LmPK inhibitor)
Cc1cc(C)cc(N2C(=O)CC(N3CCOCC3)C2=O)c1 (stereo not given)	Sm TGR block 50µM
CCc1nn(CC(=O)NCc2ccc(C)cc2)c(=O)c2cc3occc3n12	none (no result: RE007 growth inh, LmPK inhibitor)
COc1cc(C(=O)Nc2ccccc2OCc2cc(=O)n3c(C)csc3n2)cc(OC)c1OC	none (no result: RE007 growth inh, LmPK inhibitor)
CCN(CC)CCCN1C=C2C(=O)C(C)(OC(=O)C3CCCC3)C(=O)C=C2C=C1c1ccsc1 (stereo not given)	Sm TGR block 50µM
CCN(CC)S(=O)(=O)c1ccc(-c2ccc(S(=O)(=O)N(CC)CC)cc2)cc1	none
O=C(CCn1cccc1)Nc1cccc(F)c1	Sm TGR block 35µM
O=C(Nc1cccc(Cl)c1)c1cccnn1	none
COC(=O)c1sc(N)c(C(=O)OC)c1Cn1ncc(Cl)c(Cl)c1=O	Sm TGR block 0.32µM

Compound activity deposited in PubChem BioAssay by National Center for Advancing Translational Sciences (NCATS).
